Test results: PubChem BioAssay AID932 (The Scripps Research Institute Molecular Screening Center, 2007)
The whole screen tested about 200,000 compounds, of which about 5,100 (2.5%) were called active. The entries come from a sample that favours actives as a whole. A number with no mark means an inactive call.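 How the source made its calls: active means activation above the screen-wide mean activation plus 3 SD (cut at about 130% in these data); inactive means the rest.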

Test: potentiators of IFN-gamma driven STAT1 reporter – cell-based, HTS, luciferase reporter, primary screen (AID 932);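 further: raw ratio to IFN-gamma control signal so 100% means no change and 0% no light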
Conditions: NIH 3T3 STAT1-luciferase reporter, luminescence, at 5.5 µM, active compounds read high, 100% = IFN-gamma alone, no compound

Compound	activation (% of control)
CCOC(=O)c1sc(=NC(=O)/C=C/c2cccs2)n(C)c1C	140% (active)
COc1ccc(/C=C2/SC(=O)N(CCCCCC(=O)Nc3ccccc3C(=O)O)C2=S)cc1	102%
Cn1c(=O)n(Cc2ccco2)c(=N)c2c3c(sc21)CCCC3	103%
Cc1ccc(S(=O)(=O)NCCN2CCOCC2)cc1C	96.1%
CCN(CC)C(=O)C(=O)Nc1cccc(Br)c1	129% (active)
CCOC(=O)N1CCN(Cc2nc(Cc3cccc(C(F)(F)F)c3)no2)CC1	97.5%
C#CCOCCOCCOCCNc1nc(N2CCN(C(=O)[C@H](C(C)C)n3cc(CCO)nn3)CC2)nc(N2CCN(C(=O)[C@H]([C@@H](C)CC)n3cc(CCCN=C(N)N)nn3)CC2)n1	100%
Cc1cc(-c2n[nH]c(=S)n2-c2ccc(C)c(C)c2)no1	90.1%
COc1cccc(C(=O)NNC(=O)c2ccccc2Br)c1	98.2%
CCc1ccc(C2N3CC4([N+](=O)[O-])CN2CC([N+](=O)[O-])(C3)C4(C)C)cc1 (configuration not stated)	90.6%
Cc1ccc(C(=O)CSc2nc3ccccc3c(=O)n2N)o1	140% (active)
CC(C)n1c(=O)[nH]c2cc(C(=O)Nc3ccccc3)ccc21	128%
NC(=O)N1CCc2ccccc21	98.2%
COc1ccc(-c2csc(NC(=O)COC(=O)Cc3ccc(Cl)cc3Cl)n2)cc1	112%
O=C(NCCN1C(=O)S/C(=C\c2cccnc2)C1=O)c1cccc(OC(F)F)c1	101%
N#C/C(=C1\CCCN1)c1nc(-c2ccccc2)cs1	105%
COc1ccc(-c2nc3n(c2Br)CCC3)cc1	131% (active)
Cc1ccc(N(Cc2cc3ccccc3[nH]c2=O)C(=O)c2cccs2)cc1	91.2%
COC(=O)c1ccccc1SC1CC(=O)N(c2cccc(C)c2)C1=O (configuration not stated)	94.5%
O=C(Nc1ccc2sc3ccccc3c(=O)c2c1)c1ccccc1Cl	144% (active)
O=C(CCCc1ccccc1)NCc1ccccc1	108%

Compound	activation (% of control)
CS(=O)(=O)N(CC(=O)N1CCCC1)Cc1ccccc1	98.3%
COc1ccc(C(=O)Nc2ccc(S(=O)(=O)Nc3onc(C)c3C)cc2)cc1OC	104%
CO/N=C(\N)c1ccc([N+](=O)[O-])cc1	97.7%
O=C(NCc1cn2ccsc2n1)Nc1ccc(Cl)cc1	102%
COc1ccc(-n2nc3c(c2NC(=O)c2ccc(N4C(=O)CCC4=O)cc2)CSC3)cc1	96.7%
C(=N\Nc1ccc2ccccc2n1)/c1ccc2c(c1)OCO2	35.8%
CSc1ncccc1C(=O)Nc1nc2ccc(F)cc2s1	123%
CCCCOc1ccc(-c2nnc(-c3ccco3)o2)cc1	130% (active)
COc1ccccc1-c1cc(C(=O)N2CCCCC2)no1	164% (active)
C=CCNc1cnn(-c2ccc(C)cc2)c(=O)c1Cl	134% (active)
Cc1cc(=O)[nH]c(N/N=C/c2c(C)nn(-c3ccccc3Cl)c2Cl)n1	100%
C/C(=N\Nc1nc(Nc2ccccc2)nc(N2CCOCC2)n1)c1cccs1	92.8%
O=C(Nc1ccccc1)OCc1cc(-c2ccc(Cl)cc2)on1	95.6%
O=C(O)Cc1sc(-c2ccccc2)nc1-c1cccs1	108%
CC(=O)Nc1ccc(-c2csc(NC(=O)Nc3ccccc3)n2)cc1	95.7%
Cc1cccc(C(=O)c2cccc(C)c2)c1	103%
O=C(Oc1cccc(NC2=NS(=O)(=O)c3ccccc32)c1)c1ccncc1	92.7%
COCCCNC(=S)N(Cc1ccccc1)Cc1ccc(F)cc1	90%
CCCc1c(C)nc2c(Br)cccc2c1Cl	97.5%
Cc1ccccc1NC(=S)NNC(=O)c1cccc(Br)c1	104%
Cc1cc(=O)oc(C)c1C(=O)N1CCCCC1	104%

Compound	activation (% of control)
CN(CC(=O)Nc1ccccc1[N+](=O)[O-])Cc1ccc(Br)cc1	97.7%
Cc1ccccc1NC(=O)NC1(C(=O)N2CCCC2)CCCCC1	99%
CC(C)(C)C(=O)NCCCNc1ccc([N+](=O)[O-])cc1	112%
Clc1ccc(-c2ncc3ccccn23)c(Cl)c1	112%
CCOC(=O)N1CCN(C(=O)C2CCN(Cc3ccc(OC)cc3OC)CC2)CC1	94.7%
C/C(=N\Nc1ncc(Cl)cc1Cl)c1ccc(S(=O)(=O)NCc2ccco2)cc1	131% (active)
CCN(CC)c1ccc(C(=O)OCC(=O)c2ccco2)cc1	149% (active)
COc1ccc(NC(=O)/C(C#N)=C\c2cc(OC)c(OCc3ccc(C(=O)O)cc3)cc2Br)cc1	96.6%
c1ccc(CSc2nnc(-c3ccco3)c(-c3ccco3)n2)cc1	97.8%
C/C(=C/C(=O)N1CCN(C)CC1)C(=O)O	88.6%
CCOC(=O)N1CCN(C(=S)Nc2ccc(C)cc2C)CC1	96.2%
Cc1cc(C)nc(NS(=O)(=O)c2ccc(N/C=C\C(=O)c3cccs3)cc2)n1	135% (active)
COc1ccc(C2=NN(c3nc4ccccc4s3)C(=O)C2)cc1	101%
Cc1ccccc1NC(=O)NNC(=O)OC(C)(C)C	103%
O=C(O)c1ccn(COc2ccc(Br)cc2)n1	101%
O=c1oc(-c2ccco2)nc2sc3c(c12)CCCCC3	110%
CCOc1cc(NC(=S)NCc2ccco2)c(OCC)cc1NC(=O)c1ccco1	94.2%
CC(/C=N/NC(=O)c1cc(-c2ccc3ccccc3c2)n[nH]1)=C\c1ccco1	131% (active)
CC(C)COC(=O)c1ccc(NC(=O)C2C3C=CC(C3)C2C(=O)O)cc1 (configuration not stated)	138% (active)
O=C(Nc1cccc(CCc2ccccn2)c1)c1ccc(Cl)cc1	96.1%
